Compound in the experiment: Cc1cc(ccc1-c1ccccc1)C(=O)N1CCCN(CC1)C(=O)CCl [compound 10]
Put plainly: probe-labelled cysteine peptide fold change vs DMSO (competition) (log2 fold change); higher = less target engagement (more negative = stronger competition). To be noted: THP-1, incubation time: 4 h.

Targets with the largest changes are over-represented here; the source holds about 21,000 in all.
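Also: competitive profiling in live THP-1 cells: cysteine peptides tagged with an iodoacetamide desthiobiotin (IA-DTB) probe, intensity after compound treatment relative to DMSO-treated cells.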

Sequence of UniProt Q16666 (Q16666 whole entry, looked up): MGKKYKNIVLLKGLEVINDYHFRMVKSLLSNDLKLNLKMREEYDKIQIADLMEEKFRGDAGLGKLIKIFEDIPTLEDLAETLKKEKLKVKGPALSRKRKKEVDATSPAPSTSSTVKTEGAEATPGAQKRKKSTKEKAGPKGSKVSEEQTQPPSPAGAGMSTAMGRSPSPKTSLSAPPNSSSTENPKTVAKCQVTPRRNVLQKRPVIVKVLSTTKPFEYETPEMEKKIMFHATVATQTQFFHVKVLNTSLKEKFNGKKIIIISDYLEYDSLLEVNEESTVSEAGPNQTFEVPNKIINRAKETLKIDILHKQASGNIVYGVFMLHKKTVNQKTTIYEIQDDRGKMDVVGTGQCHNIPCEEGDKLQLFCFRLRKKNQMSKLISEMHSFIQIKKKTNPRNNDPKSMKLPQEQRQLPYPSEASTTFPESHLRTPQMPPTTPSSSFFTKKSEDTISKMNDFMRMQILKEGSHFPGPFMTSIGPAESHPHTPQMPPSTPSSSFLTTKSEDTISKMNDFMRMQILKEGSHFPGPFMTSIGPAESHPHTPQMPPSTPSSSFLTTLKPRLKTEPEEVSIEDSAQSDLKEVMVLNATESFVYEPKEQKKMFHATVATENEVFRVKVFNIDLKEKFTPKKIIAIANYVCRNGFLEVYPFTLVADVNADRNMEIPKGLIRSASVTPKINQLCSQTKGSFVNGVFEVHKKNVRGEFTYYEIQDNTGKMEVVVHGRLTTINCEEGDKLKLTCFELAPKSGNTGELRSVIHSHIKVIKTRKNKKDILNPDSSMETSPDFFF
Sequence of UniProt Q9NPH3 (Q9NPH3 whole entry, looked up): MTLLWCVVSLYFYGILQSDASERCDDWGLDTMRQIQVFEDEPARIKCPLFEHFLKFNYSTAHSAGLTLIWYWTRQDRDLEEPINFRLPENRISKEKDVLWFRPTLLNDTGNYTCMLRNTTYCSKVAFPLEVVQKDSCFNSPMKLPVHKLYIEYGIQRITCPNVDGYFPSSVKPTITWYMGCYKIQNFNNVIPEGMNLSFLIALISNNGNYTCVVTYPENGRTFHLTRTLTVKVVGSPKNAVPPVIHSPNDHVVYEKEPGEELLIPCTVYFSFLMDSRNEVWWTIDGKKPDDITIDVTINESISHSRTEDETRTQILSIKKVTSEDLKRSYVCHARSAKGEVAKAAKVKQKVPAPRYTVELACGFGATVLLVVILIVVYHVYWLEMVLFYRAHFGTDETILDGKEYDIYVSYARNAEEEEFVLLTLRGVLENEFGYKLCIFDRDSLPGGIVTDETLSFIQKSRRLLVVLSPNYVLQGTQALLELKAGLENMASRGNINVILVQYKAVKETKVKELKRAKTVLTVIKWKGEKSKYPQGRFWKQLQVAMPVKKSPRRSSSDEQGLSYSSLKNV
Sequence of UniProt P41252 (P41252 whole entry, looked up): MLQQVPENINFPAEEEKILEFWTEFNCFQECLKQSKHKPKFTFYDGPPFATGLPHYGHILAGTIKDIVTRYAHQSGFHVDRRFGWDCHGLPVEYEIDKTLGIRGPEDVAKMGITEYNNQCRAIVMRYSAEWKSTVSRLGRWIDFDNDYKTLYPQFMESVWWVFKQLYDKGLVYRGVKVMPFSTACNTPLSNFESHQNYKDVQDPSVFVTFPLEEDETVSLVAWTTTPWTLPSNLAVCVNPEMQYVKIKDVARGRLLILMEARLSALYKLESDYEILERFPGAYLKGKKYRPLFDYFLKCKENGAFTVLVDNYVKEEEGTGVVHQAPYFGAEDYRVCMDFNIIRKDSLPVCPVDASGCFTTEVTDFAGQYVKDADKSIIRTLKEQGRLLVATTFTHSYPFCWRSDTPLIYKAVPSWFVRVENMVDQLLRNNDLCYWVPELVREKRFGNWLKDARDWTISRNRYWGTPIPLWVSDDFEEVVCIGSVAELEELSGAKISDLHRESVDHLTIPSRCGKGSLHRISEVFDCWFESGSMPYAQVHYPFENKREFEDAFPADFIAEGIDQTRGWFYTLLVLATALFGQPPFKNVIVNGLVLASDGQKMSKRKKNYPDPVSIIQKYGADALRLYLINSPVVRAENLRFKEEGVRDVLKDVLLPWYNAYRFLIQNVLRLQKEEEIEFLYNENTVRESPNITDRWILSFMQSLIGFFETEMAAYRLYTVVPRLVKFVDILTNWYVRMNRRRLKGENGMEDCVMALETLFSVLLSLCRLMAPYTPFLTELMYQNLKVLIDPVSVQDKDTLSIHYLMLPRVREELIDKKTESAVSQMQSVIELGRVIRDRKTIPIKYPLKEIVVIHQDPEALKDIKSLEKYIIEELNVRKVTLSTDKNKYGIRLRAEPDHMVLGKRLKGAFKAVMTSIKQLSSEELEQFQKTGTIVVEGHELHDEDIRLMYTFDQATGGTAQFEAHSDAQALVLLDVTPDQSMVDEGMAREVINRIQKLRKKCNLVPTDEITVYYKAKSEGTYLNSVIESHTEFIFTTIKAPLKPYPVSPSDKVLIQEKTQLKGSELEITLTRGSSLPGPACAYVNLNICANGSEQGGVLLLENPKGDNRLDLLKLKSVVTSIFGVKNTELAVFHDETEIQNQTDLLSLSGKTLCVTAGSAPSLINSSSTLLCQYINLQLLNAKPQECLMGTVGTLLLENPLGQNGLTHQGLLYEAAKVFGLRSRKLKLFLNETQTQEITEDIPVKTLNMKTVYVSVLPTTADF

Consider “IARS_P41252_400_LLVATTFTHSYPFCWR (UniProt P41252)”, for which the “probe-labelled cysteine peptide fold change” value reads like this: (10 µM) 0.0125; (50 µM) 0.177.

Regarding “IFI16_Q16666_737_LTCFELAPK (UniProt Q16666)”, the “probe-labelled cysteine peptide fold change” value was -0.11 (10 µM) and -0.0776 (50 µM).

For “IL1RAP_Q9NPH3_332_SYVCHAR (UniProt Q9NPH3)”, the “probe-labelled cysteine peptide fold change” value is -0.0813 (10 µM) and -0.034 (50 µM).

In the case of “HSP90AA1_P07900_597+598_LVTSPCCIVTSTYGWTANMER (UniProt P07900)”, the “probe-labelled cysteine peptide fold change” value (10 µM) was 0.115 and the “probe-labelled cysteine peptide fold change” value (50 µM) is -0.354.

The values are drawn from the supplement of paper PMC12067093, “Discovery and optimisation of a covalent ligand for TRIM25 and its application to targeted protein ubiquitination” (Chemical Science, 2025).
